Measurements taken from PubChem BioAssay AID687001 (Broad Institute, 2013).
Potency and affinity values are given separately. Calls of active or inactive are those of the source.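 How the source made its calls: active means signal-lowering compounds whose fitted half-maximal concentration is at or below twice the top tested dose in every run; inconclusive means runs disagree, flat 30 to 70% inhibition, or poor curve fit; inactive means the rest.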

Target: Protein S100-A4 (Homo sapiens) (UniProt P26447)
Sequence (P26447 whole entry, looked up): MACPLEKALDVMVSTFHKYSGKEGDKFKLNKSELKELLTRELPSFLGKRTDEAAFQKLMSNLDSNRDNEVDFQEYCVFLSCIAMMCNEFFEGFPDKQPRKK
Assay: human S100A4 peptide interaction inhibition curves – biochemical, fluorescence polarization, cherry-picked hits, dose response (AID 687001);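 further: 0% = DMSO neutral control wells and -100% = TFP positive control wells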
Settings: FP, S100A4/TAMRA-myosin IIA peptide binding; series mostly up to 11 µM; activity change, negative = inhibition: at the top concentration

Activity change, negative = inhibition, inactive:
CC(C)OCCCNC(=O)c1ccccc1NC(=O)C1=CSCCO1 -5.74%, Cn1c(-c2ccc(Cl)cc2)cnc1NCc1cc2c(cc1[N+](=O)[O-])OCO2 -4.69%, CC1=CC(C)(C)NC(=S)N1C(C)c1ccccc1 (stereo not drawn) -1.25%, COCC(=O)N1[C@H](CO)[C@@H](c2ccccc2)C12CN(C(=O)Cc1ccccn1)C2 8.22%, Cc1ccc(S(=O)(=O)Nc2ccc3c(c2)C(=O)N([C@H](C)CO)C[C@@H](C)[C@H](CN(C)S(C)(=O)=O)OCCCC[C@@H](C)O3)cc1 6.54%, Nc1nc(SCC(=O)c2ccc(Cl)cc2)c2ncn(C3OC(CO)C(O)C3O)c2n1 (stereo not drawn) -1.28%, Cc1ccccc1S(=O)(=O)NCC[C@H]1CC[C@H](NC(=O)C2CCC2)[C@H](CO)O1 4.41%, O=C(C[C@H]1C[C@@H]2c3cc(NC(=O)c4cccnc4)ccc3O[C@@H]2[C@H](CO)O1)NCc1ccncc1 -7.1%, CC(=O)Nc1ccc(NC(=O)C(C)OC(=O)CCCN=C2NS(=O)(=O)c3ccccc32)cc1 (stereo not drawn) 58%, CN1c2ccc(C3=CCCCC3)cc2[C@@H]2[C@@H](CCN2C(=O)C2CC2)[C@H]1CO -0.905% [at 10 µM], COc1ccc(-c2sc3ccccc3c2-c2ccc(OCCN(C)C)cc2)cc1 -0.806%, COCCNC(=O)C[C@@H]1CC[C@H]2[C@@H](COC[C@H](O)CN2Cc2cccc(-c3ccncc3)c2)O1 0.88%, O=C(COC(=O)C12CC3CC(CC(Br)(C3)C1)C2)Nc1c(F)cccc1F -1.4%, CC=Cc1ccc2n(c1=O)C[C@@H]1[C@@H](CO)[C@H](C(=O)NCc3ccc4c(c3)OCO4)[C@H]2N1C(C)=O (mixture of isomers) -3.41%, CCc1noc(C)c1C(=O)Nc1nc(-c2ccc(OC)cc2OC)cs1 15.2%, COc1ccc(NC(=O)Nc2cccc3c2O[C@H](CN(C)Cc2ccc4c(c2)OCO4)[C@@H](C)CN([C@@H](C)CO)C3=O)cc1 9.31%, C[C@@H]1CN([C@@H](C)CO)C(=O)c2cc(NC(=O)CCCCCC(=O)Nc3ccccc3N)ccc2O[C@H]1CN(C)C(=O)Nc1ccc2c(c1)OCO2 4.37%, CSc1cccc(NS(=O)(=O)c2ccc(-c3coc(C)n3)cc2)c1 1.05%, Cc1ccc(C(=O)N2CCN(c3ccc([N+](=O)[O-])c(N4CCOCC4)c3)CC2)cc1 -1.61%, COc1ccc(CNC(=O)CN(C(=O)CCC(=O)Nc2ccccn2)c2ccc(C)cc2)cc1 2.84%, COc1ccccc1NC(=O)N1CC(=O)N2[C@H](CO)[C@H](c3ccc(-c4ccc(F)cc4)cc3)[C@@H]2C1 6.59%, C[C@@H]1CN([C@@H](C)CO)C(=O)c2cccc(NC(=O)C3CC3)c2O[C@@H]1CN(C)S(C)(=O)=O 0.87%, COc1ccc(NC(=O)N(C)C[C@H]2Oc3ccc(N(C)C)cc3C(=O)N([C@@H](C)CO)C[C@@H]2C)cc1 -4.59%, CC(=O)N1CC(C)Oc2ccc(S(=O)(=O)NC(CC(=O)O)c3cc(C)ccc3C)cc21 (stereo not drawn) 0.235%, O=C(Nc1nnc([C@H]2C[C@H](O)[C@@H](CO)O2)s1)c1cccc(Oc2ccccc2)c1 8.33%, COc1ccccc1CNc1nc(C)c(C(C)=O)s1 -3.39%, O=C(COC(=O)Cc1ccc(Cl)c(Cl)c1)Nc1ccc2[nH]c(=O)[nH]c2c1 1.28%, Cc1ccc(S(=O)(=O)N(C)C[C@H]2OCCCC[C@@H](C)Oc3ccc(NS(=O)(=O)c4c(C)noc4C)cc3C(=O)N([C@@H](C)CO)C[C@H]2C)cc1 33.5%, COc1ccc2oc(C)c(C(=O)c3ccc(C)cc3)c2c1 -2.59%, Cc1cc(-c2nc(C)c(-c3nnc(SCC(=O)Nc4ccc(Cl)cc4)n3C)s2)no1 0.268%, O=C(Nc1ccccc1F)N1C[C@@H]2[C@H](c3ccccc31)[C@@H](CO)N2C(=O)C1CCCC1 2.82%, COc1cc(/C=C/C(=O)OCC(=O)N2c3ccccc3NC(=O)C2(C)C)cc(OC)c1OC 6.96%, CCOc1cc(CNCc2ccccc2)ccc1OCc1ccc(Cl)cc1 -1.22%, O=C(Cc1ccc(Br)cc1)N/N=C/c1cccnc1 -3.2%, COc1cccc(NC(=O)N[C@@H]2C=C[C@@H](CC(=O)NCc3ccncn3)O[C@@H]2CO)c1 0.495%, C[C@@H]1CCCCO[C@@H](CN(C)C(=O)C2CCCCC2)[C@@H](C)CN([C@H](C)CO)C(=O)c2cc(NC(=O)CCCCCC(=O)Nc3ccccc3N)ccc2O1 5.83% [at 10 µM], C[C@@H]1CCCCO[C@@H](CN(C)S(=O)(=O)c2cn(C)cn2)[C@H](C)CN([C@@H](C)CO)C(=O)c2cc(NC(=O)C3CCCCC3)ccc2O1 0.768%, Cc1ccc(S(=O)(=O)Nc2ccc3c(c2)C(=O)N([C@H](C)CO)C[C@@H](C)[C@@H](CN(C)C(=O)NC(C)C)OCCCC[C@@H](C)O3)cc1 4.8%
